Sm TGR block: S. mansoni TGR enzyme inhibition; purified TGR, DTNB reduction, TNB absorbance 405 nm; Q962Y6; Potency, µM (series often up to 114 µM), inactives show at the highest dose activity change, negative = inhibition, hits mostly inhibitors; 3% of 360,000 active; further: potency means the concentration at half of the fitted maximal effect; nearly all actives have a fitted effect of over 60% in size
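Kinetic colorimetric format: TGR-catalysed, NADPH-driven DTNB reduction monitored via TNB absorbance. Enzyme dispensed at 20 nM; compound exposure 15 min at room temperature before reaction start.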
Pf growth 96h: P. falciparum growth inhibition at 96 hour, primary screen for plastid delayed-death inhibitors; AID 504834; P. falciparum luciferase reporter growth, 96 h; Potency, µM (series often up to 28.7 µM), without a hit: top-dose activity change, negative = inhibition, actives largely listed as inhibitors; 6.9% of 320,000 active; further: potency means the concentration at half of the fitted maximal effect
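Plates of compound plus infected erythrocytes (2% hematocrit, 0.05% parasitemia final) incubate 96 hours, 37 C, 5% CO2. Detection reagent added; reduced luminescence from the parasites' luciferase reporter flags inhibition.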
Giardia FBPA inh: blocks Giardia fructose-bisphosphate aldolase activity | A8B2U2 | purified Giardia FBPA | Potency, µM (top dose mostly 59.6 µM), inactives show top-dose activity, negative = inhibition, hits mostly inhibitors | 0.71% of 290,000 active; further: potency means the concentration at half of the fitted maximal effect; nearly all actives have a fitted effect of over 55% in size
Target sequence (A8B2U2 whole entry, looked up): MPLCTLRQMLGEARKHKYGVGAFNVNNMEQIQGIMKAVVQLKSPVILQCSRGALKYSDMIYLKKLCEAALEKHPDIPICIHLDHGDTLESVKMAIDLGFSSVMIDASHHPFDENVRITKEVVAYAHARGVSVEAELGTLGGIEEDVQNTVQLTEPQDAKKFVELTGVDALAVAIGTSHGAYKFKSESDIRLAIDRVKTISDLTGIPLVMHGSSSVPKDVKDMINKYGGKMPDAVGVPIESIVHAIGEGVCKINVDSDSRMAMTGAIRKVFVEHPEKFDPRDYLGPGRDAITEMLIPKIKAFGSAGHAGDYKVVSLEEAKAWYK
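Giardia FBPA (40 nM reagent) was preincubated 10 min at RT with compound (up to 57.5 uM final), then substrate plus GAPDH/TPI/NAD/arsenate coupling system with diaphorase/resazurin was added; resorufin fluorescence (525/598 nm) was read after 20 min.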
Pf growth 48h: P. falciparum growth inhibition at 48 hours (one generation) | P. falciparum luciferase growth in erythrocytes, 48 h | Potency, µM (series often up to 28.7 µM), for the others: top-dose activity change, negative = inhibition, usual class: inhibitors | 5.9% of 310,000 active; further: potency means the concentration at half of the fitted maximal effect
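Read-out is firefly luciferase luminescence from an integrated reporter in P. falciparum, so falling signal marks reduced parasite growth. Infected erythrocytes were at 2% hematocrit and 0.1% parasitemia (final) in Albumax-supplemented RPMI 1640.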
HCMV antiviral: human cytomegalovirus inhibition | HFF cells, HCMV-luciferase reporter, 72 h; stronger effect = lower value | activity change, negative = inhibition, % at 57.5 µM | 4.5% of 410,000 active | AID 1259415; in the data active means activity change below about -60%; inconclusive means no clear call, values can overlap the other calls; inactive means above about -39%
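Inhibition of viral replication was scored as loss of reporter luminescence in HFFs infected with HCMV-luciferase (MOI 1 PFU/cell) for 72 h; compounds tested at 2 doses, normalized to buffer and Salinomycin controls.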
* hit, by the source's call; [ ] = dose if it differs, or a comment. Rows were chosen to be rich in hits. Some 14% of all compounds tested hit in one or more screens of this group. Unless noted, the call rests on the fitted dose curve; in most records, active means well fitted curve in the direction sought with a large enough effect; inconclusive means small, poorly fitted or top-dose-only effect, or another doubt; inactive means no such curve, though single readings can be large; an effect the other way counts as inactive or inconclusive. On the % scale 0 is the no-effect control and ±100 the full control effect.

For Cc1ccc(Nc2nc(C)c(NC(=O)c3ccc(C)cc3)c(Nc3ccc(C)cc3)n2)cc1 the results were Sm TGR block 0% and HCMV antiviral -63*.
`COc1ccc(NC2c3ccccc3C(=O)N2Cc2ccco2)cc1OC` (stereo not given) gave Sm TGR block -35%, Pf growth 96h 8%, Giardia FBPA inh -23%, Pf growth 48h -2% and HCMV antiviral inconclusive.
`Cc1cc(C)nc(SCc2cn3ccccc3n2)n1` gave Sm TGR block -7%, Pf growth 96h -4%, Giardia FBPA inh -15%, Pf growth 48h 21% and HCMV antiviral -60*.
O=C(Nc1cc2ccc(O)cc2oc1=O)c1ccc(F)cc1 was read as Sm TGR block 11% and HCMV antiviral 63.
`CCOc1ccc(C2N(c3ccc(F)cc3)C(=O)C3CCCN32)cc1` (stereo not given) gave Sm TGR block 1%, Pf growth 96h 4.1µM*, Giardia FBPA inh -5% and HCMV antiviral 8.
For Brc1ccc2nc(-c3ccc(CN4CCC5(CC4)CNc4ccccc45)cc3)c(-c3ccccc3)nc2c1 the results were HCMV antiviral -12.
For Cc1cccc(C(=O)NNC(=O)c2ccc(F)cc2)c1 the results were Sm TGR block 7.9µM*, Pf growth 96h inconclusive, Giardia FBPA inh 2%, Pf growth 48h 3% and HCMV antiviral -15.
Screening CCOc1ccc(/C=C/c2nc(C#N)c(N3CCC(C)CC3)o2)cc1 returned Sm TGR block 0% and HCMV antiviral -16.
For CCCCn1c(N)c(N(CC(C)C)C(=O)C2CCN(S(=O)(=O)c3ccc(C)cc3C)CC2)c(=O)[nH]c1=O the results were Sm TGR block -1%, Pf growth 96h inconclusive, Pf growth 48h 13µM* and HCMV antiviral -12.
`Cc1cc(C)c(C(=O)COC(=O)c2cc([N+](=O)[O-])ccc2N2CCOCC2)cc1C` gave Sm TGR block -17%, Pf growth 96h inconclusive, Pf growth 48h 10µM* and HCMV antiviral 2.
`O=C(O)C(Cc1ccccc1)N1C(=O)/C(=C/C=C/c2ccco2)SC1=S` (stereo not given) gave Sm TGR block 6.3µM*, Pf growth 96h 72%, Giardia FBPA inh inconclusive, Pf growth 48h 42% and HCMV antiviral -23.
Cc1cc(=O)oc(C)c1C(=O)N1CCc2c([nH]c3ccccc23)C1C(C)C (stereo not given) was read as Sm TGR block -1%, Pf growth 96h 12µM*, Giardia FBPA inh -4% and HCMV antiviral -22.
C/C(=N\NC(=O)C1CC1(c1ccccc1)c1ccccc1)c1cccc([N+](=O)[O-])c1 (stereo not given) was read as Sm TGR block -13%, Pf growth 96h inconclusive, Giardia FBPA inh -2%, Pf growth 48h 0% and HCMV antiviral -15.
For CC(C)C[C@H]1CN(CCCC[C@@H]2CNC(=O)C(=O)N2Cc2ccccc2)C(=O)C(=O)N1CCc1ccc(O)cc1 the results were HCMV antiviral 3.
For CCN1C(=O)c2ccccc2S(=O)c2ccc(C(=O)NCCN(CC(C)C)CC(C)C)cc21 (stereo not given) the results were Sm TGR block -25%, Pf growth 96h 76%, Giardia FBPA inh 0%, Pf growth 48h 12µM* and HCMV antiviral -37.
For O=C(Nc1ccccn1)c1ccc(-c2ccccc2)cc1 the results were Sm TGR block 10%, Pf growth 96h -76%, Giardia FBPA inh -21%, Pf growth 48h 118% and HCMV antiviral -78*.
For CN1C(=O)C(=Cc2ccccc2OCc2ccc(Cl)cc2)C(=O)N(C)C1=O the results were Sm TGR block inconclusive, Pf growth 96h 1µM*, Giardia FBPA inh -15%, Pf growth 48h 29% and HCMV antiviral inconclusive.
`Cn1nnc(NC(=O)/C=C/c2ccco2)n1` gave Sm TGR block 8.9µM*, Pf growth 96h 30%, Giardia FBPA inh 1%, Pf growth 48h 33% and HCMV antiviral -20.
Screening CCN(CC)C(=O)Cn1nc(-c2ccc(Cl)cc2)c2ccccc2c1=O returned Sm TGR block 0%, Pf growth 96h -26%, Giardia FBPA inh 3%, Pf growth 48h 2% and HCMV antiviral inconclusive.
Screening CCn1c(SCc2nc3ccccc3[nH]2)nnc1-c1ccccc1OC returned Sm TGR block -4%, Pf growth 96h 3.7µM*, Giardia FBPA inh 3%, Pf growth 48h inconclusive and HCMV antiviral -16.
O=C(Nc1nnc(C2CC2)o1)c1ccc(S(=O)(=O)N2CCCc3ccccc32)cc1 was read as Sm TGR block 0%, Pf growth 96h inconclusive, Giardia FBPA inh inconclusive and HCMV antiviral -16.
`CCCC(=O)NC(c1ccc(OC)c(OC)c1)c1c(O)ccc2ccccc12` (stereo not given) gave Sm TGR block -5%, Pf growth 96h inconclusive, Giardia FBPA inh 1%, Pf growth 48h inconclusive and HCMV antiviral 45.
COc1ccc(-c2cc(C(F)(F)F)nc(SCCC(=O)Nc3ccc(NC(C)=O)cc3)n2)cc1 was read as Sm TGR block 1% and HCMV antiviral -26.
COC(=O)[C@H]1[C@H](CO)[C@H]2Cn3c(ccc(Br)c3=O)[C@@H]1N2C(=O)NC(C)C was read as HCMV antiviral -29.
Screening CCC(=O)NC1=C(NC(C)c2ccccc2)C(=O)c2ccccc2C1=O (stereo not given) returned Sm TGR block inconclusive, Pf growth 96h 0.93µM*, Giardia FBPA inh inconclusive and HCMV antiviral -10.
Screening CCN(c1ncnc2c1cnn2-c1cccc(Cl)c1)C1CCCCC1 returned Sm TGR block 5% and HCMV antiviral inconclusive.
Screening COC(=O)[C@@]1(Cc2ccccc2)[C@H]2c3cc(C(=O)N4CCCC4)n(Cc4ccsc4Br)c3C[C@H]2CN1C(=O)c1ccccc1 returned Sm TGR block -19%, Pf growth 96h 3.3µM*, Giardia FBPA inh -1%, Pf growth 48h inconclusive and HCMV antiviral -28.
`CCN(CC(=O)Nc1ccc(NC(C)=O)cc1)C(=O)c1oc2ccccc2c1C` gave Sm TGR block -6%, Pf growth 96h 38%, Pf growth 48h 37% and HCMV antiviral -14.
For O=[N+]([O-])c1ccc(Sc2nccn2Cc2ccccc2)c([N+](=O)[O-])c1 the results were Sm TGR block 28µM*, Pf growth 96h inconclusive, Pf growth 48h 0% and HCMV antiviral -37.

Screens from PubChem.
